# Source: PubChem BioAssay
# For part of these data: Measured potencies and affinities stand elsewhere. Calls of active or inactive are those of the source.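 How the source made its calls, unless noted: active means earlier screen potentiator hit that boosts the TRPC4 ion channel at some dose, with a dose response; inactive means no potentiation, no dose response, or not a prior hit.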
# Assays:
# [1] = test system: TRPC4 beta (transient receptor potential cation channel C4), mouse; assay: activators of mouse TRPC4 channel, confirmation, cell-based, Fluo4 calcium, HEK293 TRPC4beta/mu-opioid, duplicates, 10 µM (AID 2426;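 active means fluorescence ratio normalized to control raised more than 50% in primary screen plus both repeat runs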;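 on activation: percent rise of integrated ratio over buffer wells lacking compound which define 0%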); conditions: Fluo4 calcium fluorescence, at 10 µM; hits give high values
# [2] = test system: transient receptor potential cation channel C4 beta (TRPC4), mouse; assay: activators of mouse TRPC4 channel, confirmation, cell-based, second round, Fluo4, HEK293 TRPC4beta/mu-opioid, 1 µM (AID 2461;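 active means primary screen active and over 50% activation in each of two duplicate runs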); conditions: Fluo4 calcium fluorescence, at 1 µM; hits give high values
# [3] = test system: TRPC4 (transient receptor potential cation channel C4 beta), mouse; assay: positive allosteric modulators of mouse TRPC4, confirmation, cell-based, second round, Fluo-4, HEK293 TRPC4beta/mu-opioid, 1 µM (AID 2554;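 active means primary screen hit whose fluorescence ratio, in both repeats, exceeds the weak agonist control mean by 3 SD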); conditions: DAMGO EC20, Fluo-4 calcium flux, at 1 µM; hits give high values
# [4] = test system: TRPC4 beta (transient receptor potential cation channel C4), mouse; assay: positive allosteric modulators of mouse TRPC4, confirmation, cell-based, Fluo-4, HEK293 TRPC4beta/mu-opioid (AID 2555;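 active means primary screen hit whose calcium fluorescence ratio, in both repeats, exceeds the weak agonist control mean by 3 SD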); conditions: DAMGO EC20, Fluo-4 calcium flux, at 10 µM; hits give high values
# [5] = biological target: Short transient receptor potential channel 4 (Mus musculus) (UniProt Q9QUQ5); assay: inhibitors of mouse TRPC4 channel, confirmation, cell-based, Fluo4, HEK293 TRPC4beta/mu-opioid (AID 2636;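 active means calcium signal cut by more than 3 SD below the full-agonist control yet still positive, in both repeats and the earlier primary screen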); conditions: DAMGO, Fluo4 calcium flux, at 10 µM; hits give high values
# Sequence of Short transient receptor potential channel 4 (Mus musculus) (Q9QUQ5 whole entry, looked up): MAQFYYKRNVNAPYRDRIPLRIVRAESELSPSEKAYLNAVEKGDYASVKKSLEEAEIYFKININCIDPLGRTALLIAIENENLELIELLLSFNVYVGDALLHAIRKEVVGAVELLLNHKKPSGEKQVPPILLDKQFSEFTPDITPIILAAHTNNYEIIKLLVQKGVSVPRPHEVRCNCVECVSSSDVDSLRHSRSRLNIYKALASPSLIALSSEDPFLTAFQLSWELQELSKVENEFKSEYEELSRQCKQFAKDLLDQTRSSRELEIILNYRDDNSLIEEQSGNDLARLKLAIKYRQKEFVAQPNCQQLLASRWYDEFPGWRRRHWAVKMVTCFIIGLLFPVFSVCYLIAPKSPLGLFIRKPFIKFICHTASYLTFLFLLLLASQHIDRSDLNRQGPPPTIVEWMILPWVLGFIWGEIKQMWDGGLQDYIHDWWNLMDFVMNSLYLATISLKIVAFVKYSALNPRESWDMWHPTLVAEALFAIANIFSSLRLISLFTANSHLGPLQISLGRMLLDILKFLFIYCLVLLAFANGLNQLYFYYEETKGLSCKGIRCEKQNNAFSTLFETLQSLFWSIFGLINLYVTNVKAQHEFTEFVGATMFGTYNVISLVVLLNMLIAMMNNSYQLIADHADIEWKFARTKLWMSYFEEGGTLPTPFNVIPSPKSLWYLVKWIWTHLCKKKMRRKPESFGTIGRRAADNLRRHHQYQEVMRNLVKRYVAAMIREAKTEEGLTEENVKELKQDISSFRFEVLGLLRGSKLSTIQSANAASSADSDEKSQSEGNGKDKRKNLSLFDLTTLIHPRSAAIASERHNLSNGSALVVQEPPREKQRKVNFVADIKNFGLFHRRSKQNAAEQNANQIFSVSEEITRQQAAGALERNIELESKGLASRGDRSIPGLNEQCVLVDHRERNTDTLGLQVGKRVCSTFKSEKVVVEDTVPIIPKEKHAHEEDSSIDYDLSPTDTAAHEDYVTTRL
# [6] = biological target: Short transient receptor potential channel 4 (Mus musculus) (UniProt Q9QUQ5); assay: inhibitors of mouse TRPC4 channel, confirmation, cell-based, second round, Fluo4, HEK293 TRPC4beta/mu-opioid, 1 µM (AID 2637;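 active means calcium signal ratio cut to more than 3 SD under the fully stimulated control mean yet still positive, in both repeats and the primary screen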;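 on inhibition: percent of integrated ratio relative to wells lacking test compound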); conditions: Fluo4 calcium flux, DAMGO, at 1 µM; hits give high values
# [7] = biological target: Short transient receptor potential channel 4 (Mus musculus) (UniProt Q9QUQ5); assay: mouse TRPC4 channel activators, dose response, cell-based, HEK293 TRPC4/mu-opioid, Fluo-4 calcium (AID 434937;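 active means primary screen activator hit with a dose response curve and TRPC4 channel activation at any tested dose; inactive means no activation, no dose response, or not a primary hit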)
# [8] = biological target: Short transient receptor potential channel 4 (Mus musculus) (UniProt Q9QUQ5); assay: TRPC4 positive allosteric modulators, dose response, cell-based, HEK293 TRPC4/mu-opioid, Fluo-4 calcium, EC20 DAMGO (AID 434941);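 further: calcium entry triggered by an EC20 dose of DAMGO at the co-expressed mu-opioid receptor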
# [9] = biological target: Short transient receptor potential channel 6 (Mus musculus) (UniProt Q61143); assay: inhibition of mouse TRPC6 channel, confirmation, selectivity assay for TRPC4 inhibitor project, cell-based, HEK293, membrane potential dye, duplicate (AID 434948;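 active means active in primary screen and both duplicates, each dropping signal beyond three positive-control SD with fluorescence still positive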); conditions: HEK293 TRPC6, membrane potential dye fluorescence, at 10 µM, stimulated with maximal-effect acetylcholine; hits give high values
# Sequence of Short transient receptor potential channel 6 (Mus musculus) (Q61143 whole entry, looked up): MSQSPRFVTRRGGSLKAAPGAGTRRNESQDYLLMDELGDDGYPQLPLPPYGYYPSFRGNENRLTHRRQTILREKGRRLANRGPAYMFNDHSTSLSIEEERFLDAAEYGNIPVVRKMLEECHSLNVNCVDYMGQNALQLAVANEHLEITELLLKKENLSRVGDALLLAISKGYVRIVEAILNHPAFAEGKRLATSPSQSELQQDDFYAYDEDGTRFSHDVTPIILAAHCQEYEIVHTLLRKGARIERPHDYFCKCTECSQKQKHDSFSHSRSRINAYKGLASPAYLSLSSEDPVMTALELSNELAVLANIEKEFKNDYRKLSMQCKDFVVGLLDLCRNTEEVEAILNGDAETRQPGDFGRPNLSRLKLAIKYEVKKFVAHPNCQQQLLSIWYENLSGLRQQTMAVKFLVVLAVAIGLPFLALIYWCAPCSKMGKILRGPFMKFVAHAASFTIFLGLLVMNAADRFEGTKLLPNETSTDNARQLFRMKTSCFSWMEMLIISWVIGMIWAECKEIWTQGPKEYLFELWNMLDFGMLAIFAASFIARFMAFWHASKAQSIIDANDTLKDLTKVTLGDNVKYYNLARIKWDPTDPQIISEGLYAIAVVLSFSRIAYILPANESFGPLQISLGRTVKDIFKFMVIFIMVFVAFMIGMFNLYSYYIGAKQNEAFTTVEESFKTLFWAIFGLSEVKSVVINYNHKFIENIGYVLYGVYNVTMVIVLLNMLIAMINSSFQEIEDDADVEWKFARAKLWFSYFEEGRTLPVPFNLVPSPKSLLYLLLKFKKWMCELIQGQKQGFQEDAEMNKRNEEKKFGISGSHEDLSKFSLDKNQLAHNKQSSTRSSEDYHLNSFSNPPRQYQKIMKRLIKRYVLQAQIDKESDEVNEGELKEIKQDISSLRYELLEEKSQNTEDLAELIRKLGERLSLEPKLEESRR
# [10] = biological target: Short transient receptor potential channel 6 (Mus musculus) (UniProt Q61143); assay: activation of mouse TRPC6 channel, confirmation, selectivity assay for TRPC4 activator project, cell-based, HEK293, membrane potential dye, duplicate (AID 434950;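 active means membrane potential signal rise above negative control mean plus 3 SD in both duplicates, also active in the earlier TRPC4 screen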); conditions: HEK293 TRPC6, membrane potential fluorescence, at 10 µM; hits give high values
# [11] = biological target: Short transient receptor potential channel 6 (Mus musculus) (UniProt Q61143); assay: TRPC6 potentiation by TRPC4 potentiator hits, confirmation, selectivity assay for TRPC4 potentiator project, HEK293 cells, membrane potential dye, duplicate (AID 434952;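 active means compound raising the membrane signal above positive-control mean plus 3 SD in both repeats, and a primary screen hit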); conditions: HEK293 TRPC6, membrane potential dye fluorescence, at 10 µM, maximal acetylcholine added after compound; hits give high values
# [12] = biological target: Short transient receptor potential channel 4 (Mus musculus) (UniProt Q9QUQ5); assay: calcium flux activators in TRPC4/5HT1a cells, counter-screen for TRPC4 activator project, cell-based, second counter screen, HEK293 TRPC4/5HT1a, Fluo-4 (AID 434977;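 active means calcium signal rise above buffer-control mean plus 5 SD in both duplicates, and also a hit in the primary screen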); conditions: Fluo-4 calcium flux, at 10 µM; hits give high values
# [13] = calcium flux inhibitors in TRPC4/5HT1a cells, confirmation, counter-screen for TRPC4 inhibitor project, cell-based, second counter screen, HEK293 TRPC4/5HT1a, Fluo-4 (AID 434978;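 active means primary screen active whose calcium signal fell more than 3 SD beyond the full-serotonin control mean in both duplicate plates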;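 on outcome: serotonin given first at submaximal then at maximal dose after compound preincubation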); conditions: Fluo-4 calcium flux, at 10 µM, serotonin added to trigger calcium flux; hits give high values
# [14] = test system: TRPC4 (mouse), co-expressed with 5HT1a in HEK293; assay: calcium flux potentiators in TRPC4/5HT1a cells, confirmation, counter-screen for TRPC4 potentiator project, cell-based, second counter screen, HEK293 TRPC4/5HT1a, Fluo-4 (AID 434979;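 active means signal rise over 3 SD above mean of control wells given weak agonist, in both repeats and first screen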); conditions: Fluo-4 calcium flux, at 10 µM, serotonin added at its EC20 dose; hits give high values
# [15] = calcium flux activation in mu-opioid HEK293 cells, confirmation, counter-screen for TRPC4 activator project, cell-based, HEK293 mu-opioid receptor line (AID 449723;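 active means hit in primary screen, with calcium signal over 5 SD above buffer well mean in both duplicates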;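 further: counter screen cells carry the mu-opioid receptor alone and lack TRPC4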); conditions: Fluo-4 calcium fluorescence, at 10 µM; hits give high values
# [16] = calcium flux enhancement in mu-opioid HEK293 cells, confirmation, counter-screen for TRPC4 allosteric potentiator project, cell-based, HEK293 mu-opioid receptor line (AID 449724;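 active means calcium signal rise more than 3 SD above the low-dose agonist control mean, in both duplicate plates and the primary screen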); conditions: Fluo-4 calcium flux, at 10 µM, compound added before EC20 DAMGO stimulus; hits give high values
smiles,measurement,setting,value
Clc1ccc(CN2C3=NCCN3c3ccccc32)cc1,outcome,[1],inactive
same,outcome,[2],inactive
same,outcome,[3],inactive
same,outcome,[4],inactive
same,inhibition,[5],99% (active)
same,inhibition,[6],75% (active)
same,outcome,[7],inactive
same,outcome,[8],inactive
same,outcome,[9],inactive
same,outcome,[10],inactive
same,outcome,[11],inactive
same,outcome,[12],inactive
same,inhibition,[13],14.4% (active)
same,outcome,[14],inactive
same,outcome,[15],inactive
same,outcome,[16],inactive
Cc1oc(-c2ccoc2)nc1CN(Cc1ccccc1)CC1CC1,outcome,[1],inactive
same,outcome,[2],inactive
same,outcome,[3],inactive
same,outcome,[4],inactive
same,inhibition,[5],95% (active)
same,outcome,[6],inactive
same,outcome,[7],inactive
same,outcome,[8],inactive
same,outcome,[9],inactive
same,outcome,[10],inactive
same,outcome,[11],inactive
same,outcome,[12],inactive
same,outcome,[13],inactive
same,outcome,[14],inactive
same,outcome,[15],inactive
same,outcome,[16],inactive
Cc1ccc(-c2csc(N(CCCN(C)C)C(=O)c3ccco3)n2)cc1,outcome,[1],inactive
same,outcome,[2],inactive
same,outcome,[3],inactive
same,outcome,[4],inactive
same,outcome,[5],inactive
same,inhibition,[6],52% (active)
same,outcome,[7],inactive
same,outcome,[8],inactive
same,inhibition,[9],37.5% (active)
same,outcome,[10],inactive
same,outcome,[11],inactive
same,outcome,[12],inactive
same,outcome,[13],inactive
same,outcome,[14],inactive
same,outcome,[15],inactive
same,outcome,[16],inactive
OC1(c2ccc(F)cc2)CCN(Cc2ccccc2)C1 (stereo not given),outcome,[1],inactive
same,outcome,[2],inactive
same,outcome,[3],inactive
same,outcome,[4],inactive
same,inhibition,[5],98% (active)
same,inhibition,[6],55% (active)
same,outcome,[7],inactive
same,outcome,[8],inactive
same,outcome,[9],inactive
same,outcome,[10],inactive
same,outcome,[11],inactive
same,outcome,[12],inactive
same,inhibition,[13],18.4% (active)
same,outcome,[14],inactive
same,outcome,[15],inactive
same,outcome,[16],inactive
CN(Cc1ccccc1)C(=O)CSc1nnc(-c2ccco2)n1-c1ccccc1,outcome,[1],inactive
same,outcome,[2],inactive
same,outcome,[3],inactive
same,outcome,[4],inactive
same,inhibition,[5],71% (active)
same,inhibition,[6],43% (active)
same,outcome,[7],inactive
same,outcome,[8],inactive
same,outcome,[9],inactive
same,outcome,[10],inactive
same,outcome,[11],inactive
same,outcome,[12],inactive
same,outcome,[13],inactive
same,outcome,[14],inactive
same,outcome,[15],inactive
same,outcome,[16],inactive
COc1ccccc1N1CCN(CC(C)N(C(=O)C2CCCCC2)c2ccccn2)CC1 (stereo not given),outcome,[1],inactive
same,outcome,[2],inactive
same,outcome,[3],inactive
same,outcome,[4],inactive
same,inhibition,[5],93% (active)
same,inhibition,[6],52% (active)
same,outcome,[7],inactive
same,outcome,[8],inactive
same,outcome,[9],inactive
same,outcome,[10],inactive
same,outcome,[11],inactive
same,outcome,[12],inactive
same,inhibition,[13],1.31% (active)
same,outcome,[14],inactive
same,outcome,[15],inactive
same,outcome,[16],inactive
COc1ccc(Br)cc1CNC(C)c1ccccc1 (stereo not given),outcome,[1],inactive
same,outcome,[2],inactive
same,outcome,[3],inactive
same,outcome,[4],inactive
same,inhibition,[5],55% (active)
same,outcome,[6],inactive
same,outcome,[7],inactive
same,outcome,[8],inactive
same,inhibition,[9],49.5% (active)
same,outcome,[10],inactive
same,outcome,[11],inactive
same,outcome,[12],inactive
same,inhibition,[13],23.6% (active)
same,outcome,[14],inactive
same,outcome,[15],inactive
same,outcome,[16],inactive
N=c1n(CCO)c2ccccc2n1Cc1ccc(Cl)cc1,outcome,[1],inactive
same,outcome,[2],inactive
same,outcome,[3],inactive
same,outcome,[4],inactive
same,inhibition,[5],96% (active)
same,inhibition,[6],75% (active)
same,outcome,[7],inactive
same,outcome,[8],inactive
same,outcome,[9],inactive
same,outcome,[10],inactive
same,outcome,[11],inactive
same,outcome,[12],inactive
same,inhibition,[13],11.9% (active)
same,outcome,[14],inactive
same,outcome,[15],inactive
same,outcome,[16],inactive
CC(=O)Nc1ccc(S(=O)(=O)Nc2nc3ccc(C)cc3s2)cc1,outcome,[1],inactive
same,outcome,[2],inactive
same,outcome,[3],inactive
same,outcome,[4],inactive
same,inhibition,[5],65% (active)
same,outcome,[6],inactive
same,outcome,[7],inactive
same,outcome,[8],inactive
same,outcome,[9],inactive
same,outcome,[10],inactive
same,outcome,[11],inactive
same,outcome,[12],inactive
same,outcome,[13],inactive
same,outcome,[14],inactive
same,outcome,[15],inactive
same,outcome,[16],inactive
CCCCOc1ccc(CSCCN=C(N)N)cc1,outcome,[1],inactive
same,outcome,[2],inactive
same,outcome,[3],inactive
same,outcome,[4],inactive
same,inhibition,[5],88% (active)
same,inhibition,[6],42% (active)
same,outcome,[7],inactive
same,outcome,[8],inactive
same,outcome,[9],inactive
same,outcome,[10],inactive
same,outcome,[11],inactive
same,outcome,[12],inactive
same,inhibition,[13],40.1% (active)
same,outcome,[14],inactive
same,outcome,[15],inactive
same,outcome,[16],inactive
COc1ccc(C2NC(C(=O)O)Cc3c2[nH]c2ccccc32)cc1CN1CCN(c2ccc(F)cc2)CC1 (stereo not given),outcome,[1],inactive
same,outcome,[2],inactive
same,outcome,[3],inactive
same,outcome,[4],inactive
same,inhibition,[5],58% (active)
same,outcome,[6],inactive
same,outcome,[7],inactive
same,outcome,[8],inactive
same,outcome,[9],inactive
same,outcome,[10],inactive
same,outcome,[11],inactive
same,outcome,[12],inactive
same,inhibition,[13],41.6% (active)
same,outcome,[14],inactive
same,outcome,[15],inactive
same,outcome,[16],inactive
CNC(=S)N1CCN(C(c2ccccc2)c2ccccc2)CC1,activation,[1],223% (active)
same,outcome,[2],inactive
same,outcome,[3],inactive
same,outcome,[4],inactive
same,inhibition,[5],93% (active)
same,outcome,[6],inactive
same,outcome,[7],inactive
same,outcome,[8],inactive
same,outcome,[9],inactive
same,outcome,[10],inactive
same,outcome,[11],inactive
same,outcome,[12],inactive
same,outcome,[13],inactive
same,outcome,[14],inactive
same,outcome,[15],inactive
same,outcome,[16],inactive
Cc1cc(-c2cn3ccccc3n2)c(C)n1-c1ccccc1,outcome,[1],inactive
same,outcome,[2],inactive
same,outcome,[3],inactive
same,outcome,[4],inactive
same,inhibition,[5],101% (active)
same,inhibition,[6],40% (active)
same,outcome,[7],inactive
same,outcome,[8],inactive
same,outcome,[9],inactive
same,outcome,[10],inactive
same,outcome,[11],inactive
same,outcome,[12],inactive
same,outcome,[13],inactive
same,outcome,[14],inactive
same,outcome,[15],inactive
same,outcome,[16],inactive
CC1CCN(CCOCCOc2ccccc2-c2ccccc2)CC1,outcome,[1],inactive
same,outcome,[2],inactive
same,outcome,[3],inactive
same,outcome,[4],inactive
same,inhibition,[5],101% (active)
same,inhibition,[6],57% (active)
same,outcome,[7],inactive
same,outcome,[8],inactive
same,outcome,[9],inactive
same,outcome,[10],inactive
same,outcome,[11],inactive
same,outcome,[12],inactive
same,inhibition,[13],28.2% (active)
same,outcome,[14],inactive
same,outcome,[15],inactive
same,outcome,[16],inactive
COc1ccc(C(CNC(=O)c2oc3ccc(Cl)cc3c2C)N2CCCCC2)cc1 (stereo not given),outcome,[1],inactive
same,outcome,[2],inactive
same,outcome,[3],inactive
same,outcome,[4],inactive
same,inhibition,[5],83% (active)
same,outcome,[6],inactive
same,outcome,[7],inactive
same,outcome,[8],inactive
same,outcome,[9],inactive
same,outcome,[10],inactive
same,outcome,[11],inactive
same,outcome,[12],inactive
same,outcome,[13],inactive
same,outcome,[14],inactive
same,outcome,[15],inactive
same,outcome,[16],inactive
